Screening data (PubChem BioAssay)
tim10-1 inh: inhibits growth of tim10-1 mutant yeast; S. cerevisiae tim10-1 ts strain growth, BacTiter-Glo, 24 h; inhibition, % at 20 µM; 2.2% of 330,000 active;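 active means inhibition of at least 40%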;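 further: mutant grown at 25 °C; 0% = DMSO wells with yeast and 100% = wells holding no yeast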
TIM10 inh: growth inhibitors of TIM10 yeast strain. 1.4% of 330,000 active. AID 463195. S. cerevisiae TIM10 strain growth, BacTiter-Glo luminescence, 24 h. inhibition, % at 10 µM;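 active means inhibition of 40% or more at the single tested concentration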;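 further: wild-type TIM10 isogenic control strain grown at permissive 25 °C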
NALP1 yeast inh: blocks the NALP1 inflammasome reconstituted in yeast; S. cerevisiae NALP1/ASC/caspase-1 growth, X-gal OD620, 72 h; inhibition, % at 10 µM; 0.61% of 280,000 active; in the data active means inhibition mostly above about 24%, no sharp cut-off; inactive means mostly below about 32%
tim23-1 inh: tim23-1 yeast growth inhibition; S. cerevisiae tim23-1 growth, BacTiter-Glo luminescence, 24 h; inhibition, % at 20 µM; 1.3% of 330,000 active;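 active means growth inhibition of the mutant yeast at or above 50%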;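 further: temperature-sensitive mutant grown at 25 °C; plate controls were DMSO-treated mutant yeast for no effect and medium wells lacking yeast for full effect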
NALP3 yeast inh: blocks the NALP3 inflammasome reconstituted in yeast. AID 2825. inhibition, % at 10 µM. 0.39% of 330,000 active. Yeast reconstituted NLRP3/ASC/caspase-1, beta-gal luminescence, 24 h;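 active means inhibition of 50% or more; inactive means inhibition below 50%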;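 further: plate controls were induced DMSO wells for no effect and uninduced yeast grown without galactose for full effect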
tim10-1 confirm: confirmation of tim10-1 mutant yeast growth inhibitors; inhibition, % at 20 µM; AID 463213; 56% of 7,400 active; shares compounds with tim10-1 inh; S. cerevisiae tim10-1 ts strain growth, BacTiter-Glo, 24 h;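 active means inhibition of yeast growth at or above a set limit in either of two repeat tests at 20 µM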;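 further: tim10-1 mutant grown at permissive 25 °C to find synthetic lethal compounds; 0% = DMSO yeast wells and 100% = medium wells without yeast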
* hit, by the source's call; x = no result given. In the library only some 4.1% were active in any assay of this set; here they are far more common.

SMILES | tim10-1 inh | TIM10 inh | NALP1 yeast inh | tim23-1 inh | NALP3 yeast inh | tim10-1 confirm
NNC(=O)C(Cc1cnc[nH]1)NC(=O)OCc1ccccc1 (stereo unspecified) | 3 | -4 | 11 | -2 | 1 | x
COc1ccc2cc3cc(C(=O)N4CCCC(C)C4)oc3nc2c1 (stereo unspecified) | 45* | 22 | 7 | 44 | 15 | 13
COc1cc(/C=C(\C#N)c2nc3c(s2)CCCC3)ccc1O | 44* | 31 | 26 | 34 | 37 | 12
CCOC(=O)c1cc(NC(=O)Nc2ccccc2OC)c(C)nc1C | 41* | 20 | 3 | 11 | 6 | 22
COc1cc2nc(N(CCCN(C)C)C(=O)c3ccc(S(=O)(=O)N4CCc5ccccc54)cc3)sc2cc1OC | 16 | 1 | x | 14 | 6 | x
CCOc1ccc(C(C)C)cc1S(=O)(=O)n1ccnc1C | 41* | -11 | -1 | 4 | -8 | 6
COc1ccc(-c2cn3c(C)c(C(=O)N4CCc5ccccc5C4)sc3n2)cc1 | 43* | 25 | 29 | 43 | 28 | 37*
CCCCNC(=S)Nc1ccccc1Cc1ccccc1 | 41* | 23 | -4 | 8 | 7 | 24
COc1cc2c(cc1NC(=S)Nc1cccc(C(F)(F)F)c1)oc1ccccc12 | 40* | 36 | -4 | 40 | 15 | 23
O=C(NC1CCCC1)c1cc(COc2ccc3ncccc3c2)on1 | -13 | -7 | -68 | -1 | 13 | x
O=C(CNC(=O)c1ccccc1F)OC(C(=O)Nc1cc(C(F)(F)F)ccc1Cl)c1ccccc1 (stereo unspecified) | 43* | 9 | 41* | 13 | -17 | 23
CCOc1ccc(OCC)c(NC(=O)CN2CCN(c3cccc(C)c3)CC2)c1 | 46* | 24 | -41 | 25 | 13 | 29
CCOC(=O)N1CCN(S(=O)(=O)c2ccc(C(=O)NNc3nc4cc(C)cc(C)c4s3)cc2)CC1 | 42* | -14 | 28 | 11 | 8 | 8
CCC(C(=O)c1ccc(O)cc1)c1ccccc1 (stereo unspecified) | 46* | 20 | 0 | 24 | -66 | 28
Cc1cccc(C2=NNC(=O)C(c3ccc(Cl)cc3)C2)c1 (stereo unspecified) | 60* | 29 | 4 | 38 | -42 | 45*
CC(C)(C)OC(=O)N1CCCC1C(=O)NCCc1ccccc1 (stereo unspecified) | -2 | -6 | 0 | 1 | -7 | x
Cn1c(SCC(=O)N2CCCC2=O)nnc1-c1ccccc1F | -4 | -6 | -4 | 11 | 11 | x
O=C(CCCN1C(=O)c2ccccc2C1=O)Nc1ccc(S(=O)(=O)N2CCCCC2)cc1 | 41* | 9 | -5 | 31 | -9 | 32*
Cc1cccc(OCC2=NS(=O)(=O)c3ccccc3N2)c1 | 13 | 25 | -6 | 15 | 11 | x
O=C(COc1ccc([N+](=O)[O-])cc1)Nc1nc(-c2ccccn2)cs1 | 42* | 0 | x | 38 | 27 | 13
Cc1cc(S(=O)(=O)N2CCOCC2)ccc1OCC(=O)Nc1ccc(Br)cc1F | -20 | 6 | 14 | -14 | 0 | x
COc1ccc2sc(N(CCCN(C)C)C(=O)c3ccc(S(=O)(=O)N4CCCc5ccccc54)cc3)nc2c1 | 57* | 39 | x | 28 | 36 | 32*
COn1c(=O)c(-c2ccccc2)[n+]([O-])c2ccccc21 | 27 | 19 | 17 | 22 | 2 | x
O=C(COC(=O)CC1CC2CCC1C2)NCc1ccc(F)cc1 (stereo unspecified) | 5 | 3 | x | 22 | 9 | x
Cc1ccc(-c2noc(CN(C(=O)c3ccc4c(c3)OCO4)C(C)C)n2)cc1 | 15 | 27 | 18 | 16 | 3 | x
SMILES | tim10-1 inh | TIM10 inh | NALP1 yeast inh | tim23-1 inh | NALP3 yeast inh | tim10-1 confirm
O=[N+]([O-])c1cnc2ccccc2c1 | 14 | 0 | 28 | 17 | -13 | x
O=C(Nc1ccccc1)c1cccnc1NCCc1ccccc1 | 40* | 28 | 3 | 44 | 10 | 32*
CCn1c2ccccc2c2cc(NC(=O)C(C)OC(=O)c3ccc(NC(=O)CC#N)cc3)ccc21 (stereo unspecified) | 19 | 10 | x | 5 | 8 | x
c1ccc(N2CCN(c3ccccc3)C2c2cccnc2)cc1 | -35 | -68 | 3 | -29 | 5 | x
Cc1cc(C)c(Cn2cnc3ccccc32)c(C)c1 | 43* | 26 | 5 | 40 | 0 | 20
c1ccc(C(c2ccccc2)c2ccn[nH]2)cc1 | 44* | 2 | 0 | 24 | 0 | 13
O=C(COC(=O)c1ccc([N+](=O)[O-])o1)NCCc1ccccc1 | -166 | -157 | x | -8 | 16 | x
CCCc1cc(=O)[nH]c(SCC(=O)Nc2sc3c(c2C#N)CCC(C)C3)n1 (stereo unspecified) | 47* | 14 | -2 | 21 | -2 | -8
CN1C(=O)/C(=C\c2ccccc2OCc2ccccc2)SC1=S | 16 | -17 | 25 | 4 | 10 | x
Cc1cc(Cl)ccc1OC(C)C(=O)N1CCCN(C(=O)C(C)Oc2ccc(Cl)cc2C)CC1 (stereo unspecified) | 44* | 10 | 35 | 40 | 11 | 25
Cn1c(=O)n(Cc2ccc(F)cc2)c(=O)c2c1nc1n2CCCN1C1CCCCC1 | 48* | 33 | -9 | 40 | -3 | 18
CC1CCN(S(=O)(=O)c2cc(C(=O)N3CCN(c4ncccn4)CC3)ccc2Br)CC1 | 16 | 24 | 11 | 25 | -5 | x
O=C(CNC(=O)c1cccs1)OCC(=O)c1ccc2ccccc2c1 | 40* | 38 | -4 | 25 | -2 | 15
CC(NC(=O)c1cccc(Cl)c1)C1CC2CCC1C2 (stereo unspecified) | 45* | 19 | 29 | 38 | 4 | 35*
CNc1nc(Nc2ccccc2)nc(OCC(F)(F)F)n1 | 7 | 15 | 16 | -21 | 9 | x
COc1ccc2c(c1O)-c1ccccc1CCN(C)C2 | 5 | -2 | -8 | -13 | 14 | x
O=C1S/C(=C/c2ccc(N3CCOCC3)o2)C(=O)N1Cc1c(F)cccc1Cl | 59* | 24 | 27 | 29 | 33 | 58*
COc1ccc(Cl)cc1NC(=O)CSc1nnc(COc2ccccc2)n1N | 18 | -1 | 30 | -3 | -7 | x
CCc1ccc2nc3nc(C)cc(C)c3c(N)c2c1 | 47* | 36 | 12 | 8 | 10 | 41*
CCOc1ccccc1Nc1nnc(SCC(=O)NC2CCS(=O)(=O)C2)s1 (stereo unspecified) | -4 | 5 | x | 3 | 10 | x
CCN1C(=O)C(CC(=O)Nc2ccc(Br)cc2)N(CCCc2ccccc2)C1=S (stereo unspecified) | 37 | 30 | 1 | 37 | 5 | x
O=c1c2oc3ccccc3c2ncn1Cc1ccc(Cl)cc1 | -1 | -8 | -4 | -7 | 2 | x
Cc1ccc(C(=O)N2CCN(c3ccc(NC(=O)c4ccc(Br)o4)cc3)CC2)cc1 | 52* | 34 | 8 | 31 | 21 | 31*
CC(Sc1ccccc1)C(=O)N/N=C/c1cccnc1 (stereo unspecified) | 18 | -7 | 10 | 0 | -10 | x
CC(c1ccccc1)N1C(=O)OC(C)(C)C1(C)O (stereo unspecified) | 16 | -1 | x | 15 | -14 | x
